Assay results taken from the supplement of paper PMC10849652.
Of roughly 7,900 targets only a part is listed; those with a hit were picked by preference. About 0.6% of all pairs of compound and target were hits.

Compound: Cc1ccc(NC(=O)c2ccc(CN3CC[C@H](N(C)C)C3)c(C(F)(F)F)c2)cc1Nc1nccc(-c2cncnc2)n1 [bafetinib]
Assay: log2 fold change, soluble protein after heating vs DMSO (PISA); higher = thermal stabilisation; K562 cells, 10 uM, 30 min; active = over 0.2 and 3.5 SD of the protein, either way, in both replicates (recomputed)
Method in brief: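 Quantification of soluble protein used TMTpro 16plex LC-MS/MS, with channel sums equalised. Samples were the supernatant after 21,000xg for 90 min of pooled aliquots from K562 cells (2×10^6 cells/mL) treated with 10 μM compound for 30 min, heated for 3 min over 48°C-58°C, and extracted in PBS with 0.5% NP-40 at 4°C. Values, from duplicates, describe thermal stability against control samples on a log2 fold-change scale.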

Sequence of UniProt Q5R3I4 (Q5R3I4 whole entry, looked up): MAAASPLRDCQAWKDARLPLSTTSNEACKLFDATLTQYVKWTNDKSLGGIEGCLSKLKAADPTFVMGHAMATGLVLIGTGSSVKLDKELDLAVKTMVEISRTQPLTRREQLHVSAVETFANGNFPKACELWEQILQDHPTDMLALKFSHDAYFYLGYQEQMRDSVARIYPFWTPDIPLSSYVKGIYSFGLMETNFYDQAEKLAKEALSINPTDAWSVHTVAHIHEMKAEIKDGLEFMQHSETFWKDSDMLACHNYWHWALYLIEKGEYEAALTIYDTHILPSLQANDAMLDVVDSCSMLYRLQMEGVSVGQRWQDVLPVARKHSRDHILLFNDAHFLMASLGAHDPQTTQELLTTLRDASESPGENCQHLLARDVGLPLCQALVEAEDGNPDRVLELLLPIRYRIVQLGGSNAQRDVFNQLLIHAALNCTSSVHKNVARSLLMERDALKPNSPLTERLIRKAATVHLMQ
Sequence of UniProt P13010 (P13010 whole entry, looked up): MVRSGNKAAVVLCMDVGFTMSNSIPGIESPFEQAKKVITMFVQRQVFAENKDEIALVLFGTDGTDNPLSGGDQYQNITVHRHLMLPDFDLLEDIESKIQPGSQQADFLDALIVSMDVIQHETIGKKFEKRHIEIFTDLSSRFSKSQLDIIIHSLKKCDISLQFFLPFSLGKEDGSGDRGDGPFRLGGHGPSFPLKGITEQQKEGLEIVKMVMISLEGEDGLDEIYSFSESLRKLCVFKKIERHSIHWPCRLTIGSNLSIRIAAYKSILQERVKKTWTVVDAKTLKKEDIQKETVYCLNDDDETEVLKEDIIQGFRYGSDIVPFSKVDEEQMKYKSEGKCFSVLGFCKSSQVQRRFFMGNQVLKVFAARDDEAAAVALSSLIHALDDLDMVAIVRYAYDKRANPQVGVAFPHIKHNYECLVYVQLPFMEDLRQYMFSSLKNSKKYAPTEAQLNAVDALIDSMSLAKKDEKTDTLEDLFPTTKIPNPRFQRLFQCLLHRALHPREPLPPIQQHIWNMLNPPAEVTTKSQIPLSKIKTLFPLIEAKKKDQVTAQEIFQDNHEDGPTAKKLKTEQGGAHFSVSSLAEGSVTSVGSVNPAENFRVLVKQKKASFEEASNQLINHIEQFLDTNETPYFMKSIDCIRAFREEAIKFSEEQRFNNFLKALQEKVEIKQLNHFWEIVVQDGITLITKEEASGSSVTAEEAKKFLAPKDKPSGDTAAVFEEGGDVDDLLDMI
Sequence of UniProt Q9BZI7 (Q9BZI7 whole entry, looked up): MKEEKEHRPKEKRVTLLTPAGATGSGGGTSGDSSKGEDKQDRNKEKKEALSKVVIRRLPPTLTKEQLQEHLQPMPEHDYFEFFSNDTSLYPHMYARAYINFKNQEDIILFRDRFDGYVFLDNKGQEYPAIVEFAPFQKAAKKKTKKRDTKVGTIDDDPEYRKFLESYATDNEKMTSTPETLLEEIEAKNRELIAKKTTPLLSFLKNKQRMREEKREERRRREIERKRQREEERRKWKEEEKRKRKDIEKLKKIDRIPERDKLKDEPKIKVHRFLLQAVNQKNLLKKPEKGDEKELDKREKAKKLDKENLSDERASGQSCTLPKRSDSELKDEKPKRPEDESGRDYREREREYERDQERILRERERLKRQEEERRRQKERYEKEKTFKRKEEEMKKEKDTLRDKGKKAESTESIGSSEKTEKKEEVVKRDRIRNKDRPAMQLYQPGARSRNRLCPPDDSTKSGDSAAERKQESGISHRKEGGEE
Sequence of UniProt Q9Y4E6 (Q9Y4E6 whole entry, looked up): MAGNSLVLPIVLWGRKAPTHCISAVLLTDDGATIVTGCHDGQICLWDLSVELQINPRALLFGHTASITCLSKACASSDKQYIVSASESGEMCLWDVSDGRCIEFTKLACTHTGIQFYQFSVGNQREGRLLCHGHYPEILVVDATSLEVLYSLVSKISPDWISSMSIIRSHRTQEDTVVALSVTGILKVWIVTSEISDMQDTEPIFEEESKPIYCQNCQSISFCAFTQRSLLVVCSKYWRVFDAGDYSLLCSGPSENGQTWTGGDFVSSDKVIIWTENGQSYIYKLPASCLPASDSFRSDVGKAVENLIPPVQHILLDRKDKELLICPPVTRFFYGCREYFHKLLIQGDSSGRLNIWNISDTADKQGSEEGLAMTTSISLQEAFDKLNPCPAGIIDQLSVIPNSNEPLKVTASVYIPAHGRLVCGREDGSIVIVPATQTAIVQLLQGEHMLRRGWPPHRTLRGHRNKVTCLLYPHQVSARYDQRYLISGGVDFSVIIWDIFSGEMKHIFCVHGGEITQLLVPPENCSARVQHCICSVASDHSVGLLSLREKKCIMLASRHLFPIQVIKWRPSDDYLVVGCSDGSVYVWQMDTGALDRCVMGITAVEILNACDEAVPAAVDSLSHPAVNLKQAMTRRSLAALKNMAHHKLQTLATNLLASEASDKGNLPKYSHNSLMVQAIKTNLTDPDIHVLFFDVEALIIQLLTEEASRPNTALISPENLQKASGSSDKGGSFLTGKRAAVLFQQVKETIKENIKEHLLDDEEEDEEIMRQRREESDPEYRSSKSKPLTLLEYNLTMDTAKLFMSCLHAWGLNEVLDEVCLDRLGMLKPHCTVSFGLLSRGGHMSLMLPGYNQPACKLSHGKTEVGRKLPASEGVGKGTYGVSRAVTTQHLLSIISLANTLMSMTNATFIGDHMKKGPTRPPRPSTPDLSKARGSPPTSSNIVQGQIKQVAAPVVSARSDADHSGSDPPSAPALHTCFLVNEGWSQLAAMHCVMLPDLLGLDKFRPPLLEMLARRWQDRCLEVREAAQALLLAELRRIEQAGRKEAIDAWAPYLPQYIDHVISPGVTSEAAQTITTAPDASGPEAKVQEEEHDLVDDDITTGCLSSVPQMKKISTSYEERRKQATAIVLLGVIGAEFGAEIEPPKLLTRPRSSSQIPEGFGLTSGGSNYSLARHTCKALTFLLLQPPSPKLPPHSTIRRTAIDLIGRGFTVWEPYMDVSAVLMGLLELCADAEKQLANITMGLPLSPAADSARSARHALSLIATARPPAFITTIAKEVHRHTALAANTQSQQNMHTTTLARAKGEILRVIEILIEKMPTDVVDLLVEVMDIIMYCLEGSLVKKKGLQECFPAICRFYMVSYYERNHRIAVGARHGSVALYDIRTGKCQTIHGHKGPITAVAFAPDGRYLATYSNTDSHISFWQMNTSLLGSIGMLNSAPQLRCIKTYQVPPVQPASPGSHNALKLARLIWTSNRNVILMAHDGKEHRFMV
Sequence of UniProt O75554 (O75554 whole entry, looked up): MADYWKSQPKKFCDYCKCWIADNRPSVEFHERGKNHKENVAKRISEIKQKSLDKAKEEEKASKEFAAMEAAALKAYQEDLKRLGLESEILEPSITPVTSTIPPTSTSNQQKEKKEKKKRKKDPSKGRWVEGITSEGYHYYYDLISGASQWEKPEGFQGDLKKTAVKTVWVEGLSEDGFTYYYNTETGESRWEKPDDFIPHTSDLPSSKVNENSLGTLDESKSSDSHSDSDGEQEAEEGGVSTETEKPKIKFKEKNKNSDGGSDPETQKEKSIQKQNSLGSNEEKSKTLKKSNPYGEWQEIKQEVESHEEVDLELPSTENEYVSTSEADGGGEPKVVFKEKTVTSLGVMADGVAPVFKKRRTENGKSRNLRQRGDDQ
Sequence of UniProt A0PJW6 (A0PJW6 whole entry, looked up): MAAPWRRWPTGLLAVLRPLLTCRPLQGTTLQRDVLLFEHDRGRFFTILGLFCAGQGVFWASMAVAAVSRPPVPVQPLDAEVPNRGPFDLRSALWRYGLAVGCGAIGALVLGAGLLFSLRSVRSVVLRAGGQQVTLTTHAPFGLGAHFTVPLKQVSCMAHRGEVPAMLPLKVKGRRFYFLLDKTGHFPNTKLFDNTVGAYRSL
Sequence of UniProt Q16881 (Q16881 whole entry, looked up): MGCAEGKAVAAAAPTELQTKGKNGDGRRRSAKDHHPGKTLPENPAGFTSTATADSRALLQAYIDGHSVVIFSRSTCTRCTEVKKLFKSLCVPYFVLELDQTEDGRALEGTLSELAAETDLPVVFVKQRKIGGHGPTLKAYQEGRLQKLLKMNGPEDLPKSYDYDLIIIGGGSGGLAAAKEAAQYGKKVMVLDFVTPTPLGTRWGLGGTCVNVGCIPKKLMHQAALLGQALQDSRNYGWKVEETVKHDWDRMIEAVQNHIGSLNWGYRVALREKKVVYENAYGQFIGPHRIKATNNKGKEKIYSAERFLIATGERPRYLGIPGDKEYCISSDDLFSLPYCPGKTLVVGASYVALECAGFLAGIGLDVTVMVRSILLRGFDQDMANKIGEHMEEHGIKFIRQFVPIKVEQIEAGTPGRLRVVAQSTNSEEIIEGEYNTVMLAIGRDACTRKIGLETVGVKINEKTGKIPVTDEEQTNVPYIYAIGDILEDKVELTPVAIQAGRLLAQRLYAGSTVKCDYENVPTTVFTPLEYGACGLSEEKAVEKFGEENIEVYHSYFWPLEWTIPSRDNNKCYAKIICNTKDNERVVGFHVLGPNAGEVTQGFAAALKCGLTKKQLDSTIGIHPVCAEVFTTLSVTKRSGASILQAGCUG
Sequence of UniProt Q01081 (Q01081 whole entry, looked up): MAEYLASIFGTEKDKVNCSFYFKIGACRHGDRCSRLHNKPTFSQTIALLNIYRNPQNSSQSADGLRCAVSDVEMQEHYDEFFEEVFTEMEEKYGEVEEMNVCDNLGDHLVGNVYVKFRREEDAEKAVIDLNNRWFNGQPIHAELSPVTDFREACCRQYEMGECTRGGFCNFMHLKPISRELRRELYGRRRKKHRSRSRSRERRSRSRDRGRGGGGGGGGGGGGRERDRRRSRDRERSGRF
Sequence of UniProt Q9P0T7 (Q9P0T7 whole entry, looked up): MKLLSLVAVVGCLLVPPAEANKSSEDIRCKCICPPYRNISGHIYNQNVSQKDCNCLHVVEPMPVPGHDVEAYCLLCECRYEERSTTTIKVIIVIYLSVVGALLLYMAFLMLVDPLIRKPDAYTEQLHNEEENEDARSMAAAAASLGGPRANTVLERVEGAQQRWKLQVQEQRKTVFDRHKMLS
Sequence of UniProt Q8N4H5 (Q8N4H5 whole entry, looked up): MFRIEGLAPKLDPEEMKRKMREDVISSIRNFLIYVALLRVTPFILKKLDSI

log2 fold change, inactive:
TRAPPC2L (UniProt Q9UL33) -0.042
UGDH (UniProt O60701) 0.018
WDR7 (UniProt Q9Y4E6) -0.034
TOMM5 isoform 2 (UniProt Q8N4H5) -0.141
USP7 (UniProt Q93009) -0.018
TYW1 (UniProt Q9NV66) -0.003
UBR2 (UniProt Q8IWV8) 0.021
TMEM161A (UniProt Q9NX61) -0.156
XPNPEP1 isoform 3 (UniProt Q9NQW7) -0.047
XRCC6 (UniProt P12956) -0.003
TNPO2 (UniProt O14787) -0.004
TRMT10C (UniProt Q7L0Y3) -0.044
UHRF1BP1L (UniProt A0JNW5) 0.055
TUBA4A (UniProt P68366) 0.038
USP3 (UniProt Q9Y6I4) 0.011
WBP4 (UniProt O75554) -0.043
VTA1 (UniProt Q9NP79) -0.035
UBE3D (UniProt Q7Z6J8) -0.036
VPS16 (UniProt Q9H269) 0.041
TXNRD1 (UniProt Q16881) -0.012
TMEM177 (UniProt Q53S58) -0.123
WDCP (UniProt Q9H6R7) -0.052
TMEM223 (UniProt A0PJW6) -0.156
VRK1 (UniProt Q99986) 0.035
UBE2S (UniProt Q16763) -0.025
XRCC5 (UniProt P13010) 0.083
TMEM9 (UniProt Q9P0T7) 0.028
TRMT10A (UniProt Q8TBZ6) 0.006
TNPO1 (UniProt Q92973) -0.104
WARS2 (UniProt Q9UGM6) -0.183
VPS53 isoform 4 (UniProt Q5VIR6) -0.04
TSG101 (UniProt Q99816) -0.096
U2AF1 isoform 2 (UniProt Q01081) 0.037
UPF3B (UniProt Q9BZI7) 0.108
VPS50 (UniProt Q96JG6) 0.017
TTC38 (UniProt Q5R3I4) -0.012
